# Source: PubChem BioAssay
# Most compounds without a hit are left out; they make up all but 19% or so of the library.
# KB-V1 cytotox: KB-V1 MDR subline cytotoxicity; KB-V1 MDR cells viability, CellTiter-Glo, 72 h; Potency, µM (highest dose often 46.1 µM), usual class: cytotoxic; hit rate 3.4% among 400,000; also: nearly all actives have a fitted effect of over 60% in size
#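 KB-V1 cells (P-gp-expressing MDR subline of KB-3-1) in phenol-red-free DMEM with 10% FBS were exposed to library compounds over a concentration series for 72 h at 37 degrees C. Viability read by CellTiter-Glo luminescence; concentration-effect curves fitted after normalization.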
# DT40 TDP1 CPT: growth inhibition of DT40 Tdp1-/-;hTDP1 cells with camptothecin (screen for TDP1 inhibitors); chicken DT40 Tdp1-/-;hTDP1 cells + 20 nM CPT, ATP luminescence, 48 h; Potency, µM (titrated, usually from 46.2 µM), for inactives: at the top dose activity change, negative = growth inhibition, most hits filed as inhibitors; hit rate 12% among 420,000; also: nearly all actives have a fitted effect of over 55% in size
#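 Chicken DT40 Tdp1-/- cells complemented with human TDP1, 400 cells/well, exposed to compounds plus 20 nM camptothecin for at least 48 h at 37 C; viability read as ATP content by CellTiter-Glo luminescence.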
# KB-3-1 cytotox: KB-3-1 parental cell cytotoxicity. KB-3-1 viability, CellTiter-Glo ATP luminescence, 72 h. Potency, µM (doses to about 46.1 µM), usual class: cytotoxic. hit rate 1.4% among 400,000. AID 1347075; also: nearly all actives have a fitted effect of over 60% in size
#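 72 h, 37 °C compound treatment of KB-3-1 parental cells; CellTiter-Glo added, 10 min, luminescence read. Data corrected against DMSO-only plates and normalized before curve fitting.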
# TDP1 cell noCPT: qHTS for Inhibitors of human tyrosyl-DNA phosphodiesterase 1 (TDP1): qHTS in cells in absence of CPT | hit rate 15% among 420,000 | DT40 Tdp1-/- hTDP1 cells, no CPT, ATP luminescence, 48 h | Potency, µM (top dose mostly 46.2 µM), without a hit: top-dose activity change, negative = growth inhibition, most hits filed as inhibitors; also: nearly all actives have a fitted effect of over 55% in size
#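 Growth of hTDP1-complemented DT40 Tdp1-knockout cells is measured by ATP luminescence after at least 48 hr compound exposure at 37 °C, with DMSO substituting for the 20 nM CPT used in the parallel screen.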
# HT1080-NT tox: kills 2HG-producing HT-1080-NT fibrosarcoma cells. HT-1080-NT fibrosarcoma viability, CellTiter-Glo ATP luminescence, 48 h. Potency, µM (top dose mostly 46.1 µM), without a hit: at the highest dose activity, negative = less viability, hits mostly cytotoxic. hit rate 1.6% among 360,000. AID 686970;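 also: NT is the 2HG producing partner of a matched IDH1 knockdown line; 0% = DMSO-treated cells and -100% = media-only wells without cells; nearly all actives have a fitted effect of over 55% in size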
#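 Viability by CellTiter-Glo luminescence after 48 h compound exposure at 37C of HT-1080-NT cells (750/well, RPMI, 5% FBS). % activity scaled between DMSO wells and medium-only wells, then curve-fitted and categorized by curve class.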
# HT1080 IDH1KD tx: kills HT-1080 cells with IDH1 knockdown. HT-1080 IDH1 knockdown viability, ATP luminescence, 48 h. Potency, µM (titrated, usually from 46.1 µM), inactives show top-dose activity, negative = toxicity, hits mostly cytotoxic. hit rate 2% among 360,000;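 also: 0% = DMSO wells and -100% = cell-free medium wells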
#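 HT-1080-IDH1KD cells (IDH1 knocked down), 750/well in RPMI with 5% FBS, treated with compound 48 h at 37 degrees C. Viability by CellTiter-Glo luminescence, normalised to DMSO and no-cell wells; concentration-response curves classed.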
# * marks the source's active call; other numbers are inactive results; i = inactive; ? = inconclusive; · = no result shown; [ ] = another dose, or the depositor's remark. Calls follow the shape of the dose curve; as a rule, active = well fitted curve in the direction sought with a large enough effect; inconclusive = small, poorly fitted or top-dose-only effect, or another doubt; inactive = no such curve, though single readings can be large; an effect the other way counts as inactive or inconclusive. Unless noted, % is scaled to controls: 0 for no effect and ±100 for the full control effect; potency is read from the fitted curve at half-maximal effect.
SMILES,KB-V1 cytotox,DT40 TDP1 CPT,KB-3-1 cytotox,TDP1 cell noCPT,HT1080-NT tox,HT1080 IDH1KD tx
COc1ccc(-c2nc(-c3ccccc3)c(-c3ccc(F)cc3)[nH]2)c(OC)c1C,i,21µM*,i,?,·,·
CC(C)NC(=O)C1(C)CCN1C(=O)c1ccc2c(c1)OCO2 (stereo unspecified),i,3%,i,-13%,16%,12%
COc1ccc(N(CC(=O)NC2CCS(=O)(=O)C2)S(=O)(=O)c2ccc(Cl)c(Cl)c2)cc1 (stereo unspecified),i,-20%,i,-20%,16%,9%
CC(C)(C)C(=O)N1CCN(c2ccnc3cc(Cl)ccc23)CC1,?,?,i,?,14%,0%
COc1cn(CC(=O)Nc2ccc(F)cc2)c(CN2CCCCC2)cc1=O,·,3%,·,-19%,·,·
NC(=O)c1cc[n+](CC2=C(C(=O)[O-])N3C(=O)[C@@H](NC(=O)Cc4cccs4)[C@H]3SC2)cc1,·,-6%[21.1 µM],·,-20%[21.1 µM],·,·
CC1CCCC(NC(=O)CSc2nnc(-c3cccnc3)o2)C1C (stereo unspecified),i,-20%,i,?,2%,6%
CN(C)C1=NC[C@H](Cc2ccccc2)N1CC1CCC(C(C)(C)C)CC1 (stereo partly specified),i,21µM*,i,13µM*,-26%,-13%
COc1cccc(CN2C(=O)NC(C)(C3CCN(Cc4cccc(O)c4)CC3)C2=O)c1OC (stereo unspecified),·,-21%,·,-26%,·,·
COc1ccc(NC(=O)Nc2cccc3c2O[C@@H](CN(C)CC2CCCCC2)[C@@H](C)CN([C@H](C)CO)C3=O)cc1,i,23µM*,?,?,-15%,-2%
CCCCCCn1c(=O)n2n(c1=O)C[C@]1(OC(=O)NC3CC3)CN(S(=O)(=O)c3ccc(C)cc3)C[C@]1(O)C2,i,?,i,12µM*,-13%,-9%
COc1ccc(-c2cccc(N3CCN(c4ccccn4)CC3)n2)cc1OC,i,16µM*,i,18µM*,5%,6%
CC(C)C[C@@H](CN1CCCC1CN1C(=S)NC[C@@H]1Cc1ccccc1)N1C[C@H](Cc2ccccc2)N(CC2CCCCCC2)C1=S (stereo partly specified),?,10µM*,i,?,-21%,-1%
CCc1ccc(C(=O)c2cn(CC(=O)Nc3ccc(OC)c(Cl)c3)c3nc(C)ccc3c2=O)cc1,?,-22%,i,?,·,·
O=C(CCC(=O)c1cccs1)NCc1ccc(Cl)cc1,i,2%,i,-20%,9%,6%
O=C(/C=C/c1ccccc1[N+](=O)[O-])c1ccc(F)cc1,23µM*,13µM*,?,18µM*,?,-25%
CC(C)(C)c1ccc(C(=O)NCC(=O)OCc2cc(=O)n3nc(C4CC4)sc3n2)cc1,?,-4%,i,-21%,·,·
Cc1ccc(NC(=O)CCCCCCCCCCC2COCCO2)c(C)c1 (stereo unspecified),18µM*,21µM*,i,18µM*,12%,11%
CCc1nc2ccc(C(=O)NCCc3ccc(OC)c(OC)c3)cc2nc1CC,i,16µM*,i,23µM*,-2%,-2%
CCN1CCN(CCCNC(=O)C2CCN(c3nnc(-n4c(C)ccc4C)s3)CC2)CC1,i,-26%,i,?,-5%,2%
Cc1ncc2c(c1CNC(=O)CN1CCCC1)CCN(C(=O)c1ccc(F)cc1F)C2,·,-6%[9.04 µM],·,-16%,·,·
CCCCCCCCN1C(=O)[C@H](CC(=O)N2CCCC2)C[C@@]2(C(=O)OCC)CCCC=C12,?,8.2µM*,?,8.2µM*,?,?
CC1CCCN(CC(=O)Nc2ccc(S(=O)(=O)N3CCCCC3)cc2)C1 (stereo unspecified),i,?,i,-25%,8%,8%
NC(=O)c1ccccc1NC(=O)CC12CC3CC(CC(C3)C1)C2,i,21µM*,i,?,-14%,-9%
CN1C(=O)C(C)(C)c2cc(S(=O)(=O)NCCc3ccc(Cl)cc3)ccc21,i,5%,i,-13%,-2%,6%
SMILES,KB-V1 cytotox,DT40 TDP1 CPT,KB-3-1 cytotox,TDP1 cell noCPT,HT1080-NT tox,HT1080 IDH1KD tx
Cc1ccc(NC(=O)CCn2cnc3ccccc3c2=O)cc1,i,-16%,i,-3%,-7%,10%
Cc1nnc(N2CCC(C(=O)N3CCCCC3)CC2)c2nn(-c3ccc(Cl)cc3)c(C)c12,i,21µM*,?,?,1%,-3%
Cc1ccccc1-c1noc(-c2ccc(NC3CCCC3)c([N+](=O)[O-])c2)n1,?,-12%,i,-19%,·,·
CCS(=O)(=O)N1CC(=O)N(c2cccc(Cl)c2)C(C)(C(=O)NC2CCCCCC2)C1 (stereo unspecified),·,-17%,·,6%,·,·
CCCCn1nnnc1C(c1ccccc1)N1CCN(c2cccc(C)c2C)CC1 (stereo unspecified),?,?,i,16µM*,12%,11%
CC(C)N(Cc1ccccc1)C(=O)Cn1ncc2c([nH]c3ccccc32)c1=O,i,-13%,i,?,·,·
CSc1nc2ccc(NC(=O)CS(=O)(=O)c3ccccc3)cc2s1,?,-8%,i,?,13%,1%
Cc1cccc(-n2c(SCC(=O)N3CC(=O)Nc4ccccc43)nc3ccccc3c2=O)c1,i,?,i,23µM*,?,-20%
CS(=O)(=O)c1ccc(C(=O)OCC(=O)NCc2cccs2)cc1[N+](=O)[O-],?,5.8µM*,?,4.6µM*,?,-26%
CCCS(=O)(=O)NCCc1sc2nc(-c3ccc(F)cc3)nn2c1C,·,21µM*,·,15µM*,·,·
CCC(C)n1c(=O)c2sccc2n2c(CCCC(=O)N3CCN(c4ccccc4)CC3)nnc12 (stereo unspecified),·,-65%,·,?,·,·
CCNC(=O)C1(C)CCN(Cc2ccccc2C#N)C1 (stereo unspecified),i,-2%,i,-15%,20%,16%
COc1ccc(-c2csc(NC(=S)NC(=O)c3ccc(S(=O)(=O)N(C)C)cc3)n2)cc1OC,i,?,i,?,?,?
COc1cccc(-c2nc(CS(=O)(=O)CC(=O)NC3CCCc4ccccc43)c(C)o2)c1 (stereo unspecified),?,23µM*,?,18µM*,-1%,-7%
O=C1OC(c2ccccc2)=N/C1=C/c1cccc(OC(=O)c2cccs2)c1,i,-3%,i,-30%,1%,13%
CN(C)C(=S)N=Nc1[nH]c2ccccc2c1O,i,0.58µM*,i,0.52µM*,-26%,-14%
